Source: PubChem (National Center for Advancing Translational Sciences (NCATS))
Shown is part of a subset that was picked to be rich in hits.
KDM5B inhibitor: blocks human KDM5B histone demethylase activity; Q9UGL1; AID 1347165; KDM5B demethylase, FDH-coupled NADH fluorescence (FDH is formaldehyde dehydrogenase); 2.6% of 220,000 active; Potency, µM (series often up to 57.7 µM), hits mostly inhibitors; active = well fitted inhibition curve with a large enough effect; also: 0% is about no effect; nearly all actives have a fitted effect of over 70% in size
Target sequence (Q9UGL1 whole entry, looked up): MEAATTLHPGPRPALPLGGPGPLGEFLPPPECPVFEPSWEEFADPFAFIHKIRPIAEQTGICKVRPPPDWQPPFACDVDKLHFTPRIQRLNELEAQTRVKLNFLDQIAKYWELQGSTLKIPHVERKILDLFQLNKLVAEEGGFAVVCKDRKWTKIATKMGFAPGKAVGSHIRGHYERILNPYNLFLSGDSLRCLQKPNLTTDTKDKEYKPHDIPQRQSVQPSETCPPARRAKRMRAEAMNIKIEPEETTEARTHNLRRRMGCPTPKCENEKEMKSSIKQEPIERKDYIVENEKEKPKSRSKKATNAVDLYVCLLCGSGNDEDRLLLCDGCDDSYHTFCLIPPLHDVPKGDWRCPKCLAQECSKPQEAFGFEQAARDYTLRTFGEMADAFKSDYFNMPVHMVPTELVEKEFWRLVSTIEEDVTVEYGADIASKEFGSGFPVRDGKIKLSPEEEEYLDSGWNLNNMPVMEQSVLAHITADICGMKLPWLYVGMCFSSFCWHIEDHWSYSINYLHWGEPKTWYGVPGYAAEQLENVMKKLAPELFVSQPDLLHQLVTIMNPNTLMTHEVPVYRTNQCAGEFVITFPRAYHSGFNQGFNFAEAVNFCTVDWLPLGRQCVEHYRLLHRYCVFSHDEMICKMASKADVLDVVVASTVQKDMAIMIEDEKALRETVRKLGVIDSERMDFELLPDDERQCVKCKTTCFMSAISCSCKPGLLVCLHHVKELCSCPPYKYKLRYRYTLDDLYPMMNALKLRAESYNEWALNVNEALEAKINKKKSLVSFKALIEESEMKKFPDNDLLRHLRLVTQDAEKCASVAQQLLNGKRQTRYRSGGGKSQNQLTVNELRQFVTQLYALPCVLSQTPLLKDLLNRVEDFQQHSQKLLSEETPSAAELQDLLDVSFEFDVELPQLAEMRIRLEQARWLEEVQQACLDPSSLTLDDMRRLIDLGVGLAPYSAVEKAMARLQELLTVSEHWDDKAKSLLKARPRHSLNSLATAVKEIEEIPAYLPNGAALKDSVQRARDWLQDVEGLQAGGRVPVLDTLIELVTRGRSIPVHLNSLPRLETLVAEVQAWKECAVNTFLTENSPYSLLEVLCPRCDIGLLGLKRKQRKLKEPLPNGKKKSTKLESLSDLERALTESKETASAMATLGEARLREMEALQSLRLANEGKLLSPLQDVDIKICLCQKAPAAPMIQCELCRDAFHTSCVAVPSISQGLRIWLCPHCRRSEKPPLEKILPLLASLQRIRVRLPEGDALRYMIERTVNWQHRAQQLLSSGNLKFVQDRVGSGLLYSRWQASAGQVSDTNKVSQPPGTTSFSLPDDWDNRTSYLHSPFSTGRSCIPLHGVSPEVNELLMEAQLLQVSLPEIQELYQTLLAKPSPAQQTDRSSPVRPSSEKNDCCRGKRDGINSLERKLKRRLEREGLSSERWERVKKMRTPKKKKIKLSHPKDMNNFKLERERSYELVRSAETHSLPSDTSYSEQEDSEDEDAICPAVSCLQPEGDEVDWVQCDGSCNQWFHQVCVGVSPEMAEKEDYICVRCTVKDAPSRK
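Coupled FDH/NAD⁺ fluorescence readout. KDM5BΔAP 200 nM final; compound titration, 10 min RT preincubation; substrate mix 12.5 µM H3K4me3, 25 µM 2-OG, 50 µM Fe(II), 100 µM ascorbate, 0.25 mM NAD⁺, 0.25 U/mL FDH; ΔRFU over 30 min.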
* = called active by the depositor; i = inactive. Potency is read from the fitted curve at half-maximal effect.

SMILES	KDM5B inhibitor
CN(Cc1ccccc1Br)c1ccc(S(N)(=O)=O)cn1	i
O=C(Nc1cccc(F)c1)c1cnc2c(c1)N(C(=O)CCc1ccccc1)CCC2	i
CC(C)c1noc(-c2cccn3c(CNC(=O)c4cc(F)ccc4Cl)nnc23)n1	22µM*
COc1cccc(N2CCN(C(=O)C3CCCN(c4cnc5nccnc5c4)C3)CC2)c1 (centres undefined)	i
CC(C)n1c(SCCC(=O)O)nc2c1c(=O)[nH]c(=O)n2C	i
CCCCNC(=O)c1cc2cc(Cl)ccc2[nH]1	i
O=C(c1ccccc1F)N1CCN(C(=O)c2nnn3c2COC(c2ccccc2)C3)CC1 (centres undefined)	i
COc1cc(/C=N/O)ccc1OCC(=O)NN	i
CN1CCCC2(C1)CN(C)c1ccc(C(=O)NCc3cccs3)cc12 (centres undefined)	35µM*
Cc1ccc(NC(=O)CC(c2cccc(F)c2)n2cccc2)cc1N(C)C (centres undefined)	i
O=C(c1cn(C2CCCCC2)nn1)N1CCCC(C(=O)N2CCOCC2)C1 (centres undefined)	i
O=C(NC1CCCc2c1[nH]c1ccccc21)c1ccncc1 (centres undefined)	i
Cc1noc(C)c1-c1cccc(CCOc2cnc3c(ccn3CC(=O)O)c2)c1	40µM*
O=C(c1cc(-c2ccc(Br)cc2)on1)N1CCOCC1	i
COc1cccc(C(=O)Nc2ccccc2-c2nnc(-c3cccc(OC)c3)o2)c1	i
O=C(O)C(Cc1ccccc1)NC(=O)C12CC3CC(CC(C3)C1)C2 (centres undefined)	i
COc1cccc2c(C)nc(Nc3nc(C)c(Cc4ccc(C)cc4)c(=O)[nH]3)nc12	i
O=C(Nc1ccccc1)N1CCN(c2nc3ncccc3o2)CC1	i
CCCCNC(=O)c1cc2c(=O)n3cccc(C)c3nc2s1	i
Cc1ccc(C(=O)N2CCCC3(C2)C(=NC2CCCCC2)NC(=O)N3c2cccnc2)cc1 (centres undefined)	i
CCCCCn1nc(C(=O)N2CCN(c3ccccn3)CC2)c2ccccc2c1=O	i
O=C(/C=C/c1c(Cl)cccc1Cl)c1ccc(OC(F)F)cc1OC(F)F	i
CC(Sc1nc(NC2CC2)c2ccccc2n1)C(=O)N1CCCC1 (centres undefined)	i
Cc1ccc(C)c(S(=O)(=O)Nc2nc3ccccc3nc2Nc2ccc3c(c2)OCCO3)c1	i
COc1ccc(-c2ccc(-c3nc(CC(C)C)no3)cn2)c2cccnc12	28µM*
SMILES	KDM5B inhibitor
CCN1CCN(CCNC(=O)Cc2cccn2-c2ccc(C)cc2)CC1	i
COC(=O)c1ccc(COC(=O)c2ccc(C(=O)OCc3ccc(C(=O)OC)o3)cc2)o1	i
CN1[C@@H](CCC(=O)N2CCC(O)CC2)CNC(=O)[C@@H]2[C@H]1CCN2Cc1ccc(O)cc1	i
CCCc1cc(=O)[nH]c(SC(C)C(=O)NC2CCCCCC2)n1 (centres undefined)	i
NC(=O)c1ccc(CN(C(=O)/C=C/c2cccs2)C2CC2)cc1	i
CCC1CCc2sc(C(=O)N3CCN(c4ccccn4)CC3)cc2C1 (centres undefined)	i
CCN(C(=O)C(C)S(=O)(=O)Cc1ccccc1Cl)c1ccccc1 (centres undefined)	i
COc1ccccc1-c1[nH]nc2ncc(-c3ccccc3O)nc12	i
CCc1noc(-c2ccn3c(CNC(=O)c4cccnc4)nnc3c2)n1	28µM*
CN1CCCC1CCNc1nccc(-c2cnn(-c3ccc(F)cc3)c2)n1 (centres undefined)	28µM*
CCOC(=O)COc1ccc(F)cc1C(=O)c1ccn2nc(-c3ccc(OC)cc3)cc2n1	i
O=C(CSc1ccc(F)c(F)c1)Nc1ccc2c(c1)OCCCO2	i
O=C(NCc1ccc(F)cc1)c1ccc2oc(=O)n(Cc3ccccc3)c2c1	i
COCCNC(=O)c1ccc(OC2CCN(Cc3cccc4c3OCO4)CC2)c(Cl)c1	i
O=C(Nc1cccc(OC(F)(F)F)c1)C1(CCO)CCN(c2ncccn2)C1 (centres undefined)	25µM*
COc1ccccc1OCc1ccc(C(=O)O)o1	i
Cc1ccc(CN(C(=O)CCCc2cccs2)C2CC2)cc1	i
COC[C@@H]1CN(c2cnccn2)C[C@H]1C(=O)NCCc1ccncc1	25µM*
CC(C)Nc1oc(-c2ccco2)nc1S(=O)(=O)c1ccc2c(c1)OCCO2	i
CC(C)c1nccn1CCCNC(=O)c1ccc(-c2ccc(F)cc2)nc1	i
COc1cccc(-c2cc(-c3c(C)noc3C)cc3c2C(=O)N(C)C3)c1OC	i
CCCc1noc(-c2cccn3c(CNC(=O)C4CCC4)nnc23)n1	28µM*
CCONC(=O)c1ccc(NC(=O)c2cccs2)cc1	i
CCCCNC(=S)Nc1ccc(Cl)cc1Cl	i
COc1cc(F)ccc1-c1ccnc2nc(C3CCC3)nn12	28µM*
SMILES	KDM5B inhibitor
O=C1N(CCCCOc2ccccc2)c2ccccc2NC12CCNCC2	i
O=C(NCCc1nc(-c2cccnc2)no1)c1coc2c1C(=O)CCC2	i
COc1ccc(C(=O)N2CCC(N3CCCNC3=O)CC2)cc1	i
CNC(=O)CCn1ncc2cc(OCc3ccccc3-c3cc(F)cc(OC)c3)ccc21	i
CCNC(=O)NC(=O)CSc1nc(C2CC2)nc2ccccc12	i
CCS(=O)(=O)Nc1ccc(C)n(CC(=O)NCc2cc(F)ccc2F)c1=O	i
COC[C@@H]1CN(c2ncccn2)C[C@H]1C(=O)N(C)Cc1cn(C)nc1C	14µM*
CCCc1noc(-c2ccn3c(CNC(=O)c4ccc(CC)cc4)nnc3c2)n1	25µM*
O=C(c1ccco1)N1CC(F)(F)C[C@H]1c1nc(-c2ccncc2)no1	i
CCc1ccc(NC(=O)Cc2nc(-c3cc(C)n(-c4cc(C)on4)c3C)cs2)cc1	i
Cc1occc1C(=O)N[C@@H]1CN(c2ccncn2)C[C@H]1CN(C)C	i
CCC(=O)N1CCCCCCNC(=O)[C@@H]2C[C@@H](C(=O)N3CCN(c4ccccn4)CC3)C[C@@H]21	28µM*
CN(C(=O)Nc1ccc(Cl)cc1)C(c1ccc(Cl)cc1)c1nccn1C (centres undefined)	i
C=CCn1c(=O)c2c(nc(-n3nc(C)cc3C)n2CC(C)C)n(C)c1=O	i
COc1ccccc1NC(=O)Cn1nc(-c2ccc(C)c(S(=O)(=O)N3CCOCC3)c2)ccc1=O	i
COc1ccc(NC(=O)c2ccc(-c3ccc(S(=O)(=O)N4CCCC4)cc3)cc2)cc1Cl	i
Cc1ccccc1C(=O)NCc1nnc2cc(-c3nc(C4CC4)no3)ccn12	28µM*
CCOc1ccc(NC(=O)N2CCc3c(c4ccccc4n3C)C2)cc1	25µM*
CC1Oc2ccc(NC(=O)c3cccs3)cc2CN(Cc2ccc(F)cc2)C1=O (centres undefined)	i
Cc1ccc(-c2nnc3ccc(N4CCCCC4)nn23)nc1	32µM*
Cc1cccc(OCC(=O)N2CCCN(c3cc(-c4ccc(Cl)cc4)[nH]n3)CC2)c1	14µM*
O=c1n(-c2ccncc2)nc2n1CCN(Cc1ccc(OC(F)(F)F)cc1)C2	i
COc1ccc(CN(C(=O)c2ccc(S(=O)(=O)N(C)C)cc2)C(C)Cc2cccs2)cc1 (centres undefined)	i
O=C(Cc1ccccc1)Nc1ccnn1C1CCN(Cc2cc3ccccc3s2)CC1	i
COc1ccc(CNC(=O)c2ccc3c(c2)NC(=O)CS3)cc1	i
SMILES	KDM5B inhibitor
CC1(NC(=O)c2n[nH]c(=O)c3ccccc23)CCS(=O)(=O)C1 (centres undefined)	i
COc1ccc(CN2CCC3(CC2)CNC(=O)c2ccccc2O3)cc1	i
COC[C@@H]1CN(C(=O)c2ccc3[nH]ccc3c2)C[C@H]1c1nc(C)no1	i
O=C(NCc1csc(-c2cnccn2)n1)C1NCCc2[nH]cnc21 (centres undefined)	25µM*
CCc1ccc(NC(=O)c2ccc3c(Cl)c4c(nc3c2)CCC4)cc1	i
COCCN(Cc1nccs1)Cc1cn[nH]c1-c1ccc(F)cc1	i
